RORg inh = ROR gamma (mouse) transcription inhibition | P51450 | Drosophila S2 Gal4-RORgamma UAS-luciferase reporter, 20 h | Potency, µM (highest dose often 53.6 µM), for inactives: at the highest dose activity change, negative = inhibition, usual class: inhibitors | 5.4% of 310,000 active | AID 2551; also: % is scaled to controls: 0 for no effect and ±100 for the full control effect; nearly all actives have a fitted effect of over 60% in size
Target sequence (P51450 whole entry, looked up, the tested form may be a part): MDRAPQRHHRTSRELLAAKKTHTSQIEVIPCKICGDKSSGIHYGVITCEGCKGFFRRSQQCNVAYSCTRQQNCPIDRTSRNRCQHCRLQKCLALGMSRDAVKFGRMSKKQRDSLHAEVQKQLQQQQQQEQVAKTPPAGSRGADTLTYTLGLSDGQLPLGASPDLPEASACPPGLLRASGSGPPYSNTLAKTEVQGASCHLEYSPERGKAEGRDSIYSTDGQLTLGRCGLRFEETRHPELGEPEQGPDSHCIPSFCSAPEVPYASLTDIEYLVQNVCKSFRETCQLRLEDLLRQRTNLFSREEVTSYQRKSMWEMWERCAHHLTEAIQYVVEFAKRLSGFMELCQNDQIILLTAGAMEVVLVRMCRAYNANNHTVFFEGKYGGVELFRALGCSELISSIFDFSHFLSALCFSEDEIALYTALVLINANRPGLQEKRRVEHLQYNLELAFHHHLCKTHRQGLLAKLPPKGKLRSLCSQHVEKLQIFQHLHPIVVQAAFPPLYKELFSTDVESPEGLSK
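A Gal4/UAS one-hybrid system in insect cells: metallothionein-promoter Gal4–ROR gamma fusion plus Photinus luciferase reporter. Copper sulfate 700 uM final, 20 hr ambient incubation, luminescent detection after 10 min with reagent.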
KB-V1 MDR tox = KB-V1 MDR subline cytotoxicity; KB-V1 MDR cells viability, CellTiter-Glo, 72 h; Potency, µM (highest dose often 46.1 µM), hits mostly cytotoxic; 3.4% of 400,000 active; also: % is scaled to controls: 0 for no effect and ±100 for the full control effect; nearly all actives have a fitted effect of over 60% in size
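Cytotoxicity via CellTiter-Glo luminescence after 72 h compound exposure at 37 degrees C. Cells: drug-selected KB-V1 line, DMEM phenol-red free plus 10% FBS. Compounds tested at multiple concentrations; normalized data fitted to concentration-effect curves.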
SW480 rerep = induces DNA re-replication in SW480 colon adenocarcinoma cells; SW480 DNA re-replication, Hoechst DNA content imaging, 48 h; Potency, µM (series often up to 46.1 µM), inactives show top-dose re-replication activation, actives largely listed as activators; 1.8% of 340,000 active; also: % of control where 0% means no effect; nearly all actives have a fitted effect of over 55% in size
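Cells (250 per well) received 23 nL compound or DMSO by pin tool and were kept 48 hr at 37 C, 5% CO2. Nuclei were then stained with Hoechst for 40 min and scanned for DNA content.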
MCF10A rerep = induces DNA re-replication in MCF 10a normal breast cells; MCF 10A DNA re-replication, Hoechst nuclear intensity, 48 h; Potency, µM (top dose mostly 46.1 µM), for the others: at the top dose activity, positive = re-replication, actives largely listed as activators; 2.9% of 350,000 active; AID 624296; also: % of control where 0% means no effect; nearly all actives have a fitted effect of over 50% in size
Gal4-VP16 FLuc = inhibits Gal4-VP16 luciferase reporter, ROR gamma counter-screen. 3.5% of 310,000 active. Drosophila S2 Gal4-VP16 UAS-luciferase, luminescence, 20 h. Potency, µM (highest dose often 53.6 µM), without a hit: at the top dose activity, negative = inhibition, hits mostly inhibitors;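 also: Gal4-VP16 expression switched on by copper sulfate through the metallothionein promoter; % is scaled to controls: 0 for no effect and ±100 for the full control effect; nearly all actives have a fitted effect of over 50% in size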
KB-3-1 tox = KB-3-1 parental cell cytotoxicity; 1.4% of 400,000 active; Potency, µM (top dose mostly 46.1 µM), actives largely listed as cytotoxic; KB-3-1 viability, CellTiter-Glo ATP luminescence, 72 h; AID 1347075; also: % is scaled to controls: 0 for no effect and ±100 for the full control effect; nearly all actives have a fitted effect of over 60% in size
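KB-3-1 cells, DMEM (no phenol red) + 10% FBS; compound by pin transfer, 72 h, 37 °C. Readout: CellTiter-Glo luminescence after 10 min. Data normalized, curve-fitted.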
Numbers without * were called inactive; i = inactive; ? = inconclusive; . = not tested or not shown. Hits are enriched below; roughly 10% of the tested compounds scored in any of these assays. Calls follow the shape of the dose curve; as a rule, active = well fitted curve in the direction sought with a large enough effect; inconclusive = small, poorly fitted or top-dose-only effect, or another doubt; inactive = no such curve, though single readings can be large; an effect the other way counts as inactive or inconclusive. Potency is read from the fitted curve at half-maximal effect.

SMILES	RORg inh	KB-V1 MDR tox	SW480 rerep	MCF10A rerep	Gal4-VP16 FLuc	KB-3-1 tox
CC(=O)c1ccc(NC(=O)CSc2n[nH]c(-c3cccnc3)n2)cc1	0%	i	-11%	-17%	-17%	i
COc1ccc(OC)c(S(=O)(=O)Nc2ccc3oc4c(c3c2)C(=O)CCC4)c1	32%	23µM*	5%	3%	-13%	i
COCCNC(=O)c1nn2c(C(F)(F)F)cc(-c3ccccc3)nc2c1Cl	?	i	-5%	-3%	1%	i
O=C(Nc1cc(S(=O)(=O)Nc2ccc(Cl)cc2)ccc1N1CCCCC1)c1ccc(F)cc1Cl	?	?	?	14%	-16%	16µM*
O=[N+]([O-])c1ccc(CSc2nc3ccccc3[nH]2)cc1	?	21µM*	2%	4%	-23%	i
CC1=C(C(=O)N(C)C)CC(CC(=O)NCc2cccs2)C(=O)N1CCCN1CCCC1=O (centres undefined)	.	i	.	.	.	i
Cc1cc(C)c(C)c(S(=O)(=O)N2CCC(C(=O)Nc3ccc(S(=O)(=O)N4CCOCC4)cc3)CC2)c1C	?	?	20%	?	-11%	?
Cc1ccc(NC(=O)CN2C(=O)COc3ccc(C)cc32)nc1	2%	15µM*	-2%	-3%	2%	i
CCOC(=O)N1CCN(C(=O)c2ccc3c(c2)N=C(CC)c2cc(C)ccc2S3)CC1	9%	i	-16%	0%	-5%	i
O=C(N1CCN(c2ccc(F)cc2)CC1)C12CC3CC(CC(C3)C1)C2	-12%	i	-4%	4%	-10%	i
Cc1cc(C)cc(N(C(=O)CNC(=O)c2cccs2)C(C(=O)NC2CCCC2)c2cccnc2)c1 (centres undefined)	22%	i	0%	21µM*	-5%	i
Nc1n[nH]c2c1C1(CCCCC1)Cc1ccccc1-2	-28%	?	5%	6%	?	i
COc1ccc(NC(=O)c2sccc2OS(=O)(=O)N(C)C)cc1	-1%	i	?	6%	7%	i
Cc1ccc2nc(-c3ccc(NC(=O)Cc4cccs4)cc3)[nH]c2c1	?	i	?	?	?	i
Brc1ccc(-c2nnc3sc(CN4CCc5ccccc5C4)cn23)cc1	.	i	?	7%	.	i
Cc1nn(-c2cccc(Cl)c2)c2nc(-c3ccco3)cc(C(=O)O)c12	13%	i	-5%	15µM*	7%	i
NNc1ccccc1C(F)(F)F	-3%	i	8%	2%	?	i
COc1ccccc1/C=C1\SC(=S)N(CCC(=O)NNC(=O)c2ccccc2OC)C1=O	-35%	i	0%	3%	-16%	i
Cc1cccnc1NC(=O)c1ccco1	.	i	3%	-4%	.	i
CCC(C)NC(=O)c1c(N)n(/N=C/c2ccccn2)c2nc3ccccc3nc12 (centres undefined)	18µM*	21µM*	16µM*	?	3%	i
S=C(NCc1ccccc1)NCc1ccccc1	?	i	21µM*	?	-8%	i
Fc1ccc(CNc2ncnc3c2cnn3-c2ccccc2)cc1	-21%	i	-3%	4%	-14%	i
COC(=O)c1sc2c(c1C)c(=O)n(-c1ccccc1)c(=O)n2CC(=O)Nc1cccc(C)c1	.	i	.	.	.	i
COc1ccc(C(NC(C)=O)c2ccc3cccnc3c2O)cc1OC (centres undefined)	.	i	.	.	.	?
Cc1ccc(C(=O)c2c(C)oc3c2C(=O)C(=O)c2ccccc2-3)cc1	5µM*	5.2µM*	13µM*	18µM*	3.5µM*	?
SMILES	RORg inh	KB-V1 MDR tox	SW480 rerep	MCF10A rerep	Gal4-VP16 FLuc	KB-3-1 tox
O=C(Nc1ccc2c(c1)OCCO2)c1ccc(Br)s1	-32%	13µM*	107%	?	2%	18µM*
COc1ccc(C(=O)Nc2ccc(S(=O)(=O)N3CCOCC3)cc2)cc1[N+](=O)[O-]	36%	?	-14%	4.6µM*	4%	i
O=C(c1cc(-c2ccc(Cl)s2)nc2ccccc12)N1CCCC1	.	?	-3%	?	.	i
O=C(Cc1ccccc1)NCc1ccc(-n2cccc2)cc1	-7%	i	6.5µM*	10µM*	-7%	?
COc1cccc(/C=N/NC(=O)CCn2nnc3ccccc32)c1	?	i	6%	-5%	-3%	i
Cc1cn2c(=O)cc(COc3ccccc3NC(=O)c3ccccc3C)nc2s1	.	i	.	.	.	i
N#Cc1cccc(-c2nc(NCc3ccccc3)c3ccccc3n2)c1	40%	.	.	.	6%	.
COc1ccc(NC(=S)N(CCCN2CCOCC2)Cc2cn(C)c3ccccc23)cc1	?	i	?	?	?	i
Cc1nc(NCc2ccccc2)c2nc(-c3ccccc3)n(CCN3CCCCC3)c2n1	11µM*	.	.	.	-15%	.
Cc1ccc(C(=O)Nc2nc(=O)n(C)s2)cc1	8.9µM*	i	-1%	5%	11µM*	i
COc1ccccc1NC(=S)NC(=O)Cc1ccc(Cl)cc1	7.1µM*	i	-2%	6%	4.5µM*	i
O=C(C1CCN(S(=O)(=O)N2CCC3(CC2)OCCO3)CC1)N1CCc2ccccc2C1	1%	9.2µM*	-7%	-4%	-4%	i
COC(=O)[C@@]1(Cc2ccccc2)[C@H]2c3cc(C(=O)N(C)C)n(Cc4ccccc4)c3C[C@H]2CN1C(=O)c1ccccc1	-8%	.	.	.	-5%	.
Cc1ccc(NC(=S)NC2CCCC2)c(C)c1	7.1µM*	i	2%	-2%	6.3µM*	i
Cc1c(Cl)cccc1NC(=S)NCCC(c1ccccc1)c1ccccc1	0.63µM*	?	?	?	1.3µM*	?
O=C(c1ccccc1)c1ccc(Oc2ccc([N+](=O)[O-])cc2[N+](=O)[O-])cc1	.	?	3.3µM*	12µM*	.	?

Screens (PubChem)
